DENV2 CPE rescue – DENV2-induced cell death inhibition | 350,000 tested, 1.7% active | DENV2-infected cells, cytopathic effect rescue, plate reader | CPE inhibition, % at 9.99 µM; in the data active = CPE inhibition above about 20%, passing the limit was not always enough; tested in BHK-21 cells;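 note: 0% = median of neutral control wells and 100% = median of positive control wells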
FGF22 binding – binders of recombinant human FGF22 by thermal shift. Q9HCT0. SYPRO orange fluorescence; percent of sucrose octasulfate shift, DMSO zero. activity (Tm shift, normalised), % at 9.99 µM. 340,000 tested, 1.5% active;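 active = mean Tm shift, scaled 0 neutral to 100 positive control, at about 1.3% or above, every replicate too, limit read from the data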
RAD52 anneal inh – RAD52 (human) annealing inhibition; P43351; recombinant RAD52 DNA annealing, FRET fluorescence; inhibition, % at 18.7 µM; 360,000 tested, 0.46% active; AID 651710;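 active = every replicate showing at least 50% inhibition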
ERAP1 HTS inh – ERAP1 (human) enzyme inhibition. Q9NZ08. recombinant ERAP1, Leu-AMC fluorescence, 60 min. inhibition, % at 10.7 µM. 340,000 tested, 0.15% active. AID 652197;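 active = mean replicate inhibition of at least 30%, or all replicates individually reaching that 30% level; inactive = mean below 30% and not every replicate reaching it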;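 note: 0% = neutral control wells and 100% = L-leucinethiol positive control wells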
Target sequence (Q9NZ08 whole entry, looked up): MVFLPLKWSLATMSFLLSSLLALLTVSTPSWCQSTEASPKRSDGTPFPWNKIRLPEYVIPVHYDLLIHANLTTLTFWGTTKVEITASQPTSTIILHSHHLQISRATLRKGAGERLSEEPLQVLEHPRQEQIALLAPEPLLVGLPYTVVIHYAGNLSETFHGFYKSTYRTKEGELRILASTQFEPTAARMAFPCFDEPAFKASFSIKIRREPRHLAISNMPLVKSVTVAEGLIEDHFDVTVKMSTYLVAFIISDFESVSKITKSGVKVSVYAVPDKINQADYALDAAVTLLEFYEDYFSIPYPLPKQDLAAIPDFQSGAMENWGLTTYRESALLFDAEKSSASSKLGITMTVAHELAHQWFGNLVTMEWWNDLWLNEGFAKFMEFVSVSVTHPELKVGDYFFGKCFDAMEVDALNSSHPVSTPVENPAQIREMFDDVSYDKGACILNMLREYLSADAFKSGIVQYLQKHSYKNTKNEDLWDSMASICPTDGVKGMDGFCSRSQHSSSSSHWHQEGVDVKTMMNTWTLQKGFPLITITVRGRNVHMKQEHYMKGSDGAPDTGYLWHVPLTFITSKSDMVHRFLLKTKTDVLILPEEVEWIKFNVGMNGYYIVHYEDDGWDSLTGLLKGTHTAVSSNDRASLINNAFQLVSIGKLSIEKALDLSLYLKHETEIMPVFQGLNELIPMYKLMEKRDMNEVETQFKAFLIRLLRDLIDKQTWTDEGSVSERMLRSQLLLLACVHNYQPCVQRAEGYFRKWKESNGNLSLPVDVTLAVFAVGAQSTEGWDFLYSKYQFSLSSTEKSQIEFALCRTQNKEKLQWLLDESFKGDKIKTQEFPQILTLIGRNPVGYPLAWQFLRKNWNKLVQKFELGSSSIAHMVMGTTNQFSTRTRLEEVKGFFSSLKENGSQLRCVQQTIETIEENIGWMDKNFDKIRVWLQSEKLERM
AF4-AF9 inh – inhibitors of human MLL-AF4/AF9 interaction. 350,000 tested, 0.47% active. P42568. inhibition, % at 10 µM. AlphaScreen, biotin-AF4 peptide binding to FLAG-AF9;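 active = every replicate reaching a set inhibition limit, whatever the replicate mean, cut at about 25% in these data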;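 note: 0% = plate neutral control median and 100% = total signal loss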
Numbers without * were called inactive; x = not tested or not shown. Most compounds without a hit are left out; they make up all but 4% or so of the library.

SMILES | DENV2 CPE rescue | FGF22 binding | RAD52 anneal inh | ERAP1 HTS inh | AF4-AF9 inh
C[C@H]1CN([C@@H](C)CO)C(=O)Cc2cc(NC(=O)CCC(F)(F)F)ccc2O[C@@H]1CN(C)Cc1ccc(Oc2ccccc2)cc1 | -1 | 0 | x | x | x
CN(C)C(=O)C[C@@H]1C[C@H]2c3cc(NC(=O)C4CCOCC4)ccc3O[C@H]2[C@H](CO)O1 | -5 | 0 | 0 | -1 | -3
Cc1ccc(NC2=NCC(=O)N2C2CCCC2)cc1 | x | 43* | 0 | -4 | 0
COc1ccc(CC2(c3ccccc3)NC(=O)NC2=O)cc1 (stereo not given) | 4 | 43* | -6 | 2 | 2
Cc1nnc(Cl)c2nn(-c3ccccc3)c(C)c12 | 7 | 0 | -31 | 5 | 6
CCS(=O)(=O)N1CCC2(CC1)CN(C(=O)Nc1cccc(F)c1)[C@@H](CO)c1c2c2ccc(OC)cc2n1C | 3 | 0 | 14 | 5 | 1
O=C(Nc1cccnc1)c1ccc(-c2ccc(Cl)cc2)o1 | -6 | 0 | -5 | -1 | -1
C[C@@H]1CN([C@@H](C)CO)C(=O)c2cc(-c3cccc(F)c3)cnc2O[C@@H]1CN(C)C(=O)Nc1cc(F)ccc1F | 26* | 0 | 2 | -1 | 3
COc1ccc(S(=O)(=O)Nc2c(C)nn(C)c2C)cc1Br | 31* | 0 | -9 | -2 | 1
O=C(N[C@@H]1CC[C@@H](CCNS(=O)(=O)c2ccccc2)O[C@H]1CO)c1cccnc1 | 32* | 0 | 9 | -2 | -1
C[C@@H]1CCCCO[C@H](CN(C)C(=O)C2CCCCC2)[C@@H](C)CN([C@@H](C)CO)C(=O)c2cc(NS(=O)(=O)c3cn(C)cn3)ccc2O1 | 9 | -1 | 6 | 0 | -1
O=C1C=CC(O)C2(CO)OC12 (stereo not given) | 25* | 0 | -10 | 3 | 0
O=C(Nc1ccc(F)cc1)N[C@H]1CC[C@H](CCNC(=O)c2ccccc2F)O[C@H]1CO | 1 | x | -6 | -9 | -10
COc1ccc2c3c(n(C)c2c1)[C@@H](CO)N(Cc1cccnc1)CC31CN(C(=O)c2cccnc2)C1 | -1 | x | -7 | -2 | -4
CN(C)S(=O)(=O)c1cccc(-c2csc(=Nc3ccccc3)n2CCCN2CCOCC2)c1 | -2 | 0 | 5 | 2 | 32*
Cc1ccc(-c2ccc([C@H]3[C@H]4CN(C)CCCCN4[C@H]3CO)cc2)cc1 | 5 | 1 | 7 | 0 | 4
CCOC(=O)/C(C#N)=C1\C(=O)N(Cc2ccccc2)c2ccccc21 | 3 | 0 | -8 | 3 | 1
C[C@@H]1CN([C@H](C)CO)C(=O)Cc2cc(NC(=O)NC3CCCCC3)ccc2O[C@@H]1CN(C)Cc1ccc(C(=O)Nc2ccccc2N)cc1 | 28* | 0 | -27 | 0 | -2
COc1ccc(NC(=O)N(C)C[C@@H]2Oc3ccc(NS(=O)(=O)c4ccccc4)cc3CC(=O)N([C@H](C)CO)C[C@@H]2C)cc1 | 39* | 0 | 4 | -1 | 0
CCOC(=O)N1CCc2c(sc(NC(=O)c3ccc(S(=O)(=O)N4CCCC4)cc3)c2C#N)C1 | 17 | 1 | -155 | 31* | 5
CC(C)NC(=S)N/N=C1\CCCc2ccccc21 | -3 | 43* | 1 | 1 | -2
COc1ccc(NC(=S)NCc2ccc3c(c2)OCO3)cc1 | 8 | 43* | -2 | -1 | -1
C[C@H]1CN([C@@H](C)CO)C(=O)Cc2cc(NS(=O)(=O)c3ccccc3)ccc2O[C@@H]1CN(C)C(=O)Nc1ccccc1 | 23* | 0 | -13 | 1 | -1
CCC(=O)N1C[C@@H](C)[C@H](OC)CN(C)C(=O)c2cc(NC(=O)C3CCCCC3)ccc2OC[C@@H]1C | 11 | 1 | 3 | -1 | 1

Assay outcomes: PubChem, Broad Institute
